# Several values for one entry are separate records, joined by “and”; a condition that tells them apart may be missing. Equal entries are not always repeated. Records with an inconclusive call do not appear. Where a call stands in place of a potency, no number is given. More than one record can exist for a structure, and the calls need not agree. Activity calls are given as the source filed them. Unless noted, calls follow the shape of the dose curve; as a rule, active = well fitted curve in the direction sought with a large enough effect in the repeat runs; inconclusive = weak or mixed curves; inactive = no such curve, though single readings can be large; an effect the other way counts as inactive or inconclusive.
# Legend:
# [1] = qHTS assay to test for compound auto fluorescence at 535 nm (green) in HEK293 cells (AID 720680)
# [2] = qHTS assay to test for compound auto fluorescence at 460 nm (blue) in HEK293 cell free culture (AID 720681)
# Outline: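 Compounds were added to cell-free DMEM with 10% FBS and fluorescence read directly. The blue channel used 405 nm excitation and 460 nm emission, with triamterene as the reference fluorophore.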
# [3] = qHTS assay to test for compound auto fluorescence at 535 nm (green) in HEK293 cell free culture (AID 720682)
# Outline: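 Cell-free medium (DMEM, 10% FBS) receives compound or DMSO by pintool. Plate read directly at Ex 485/Em 535 nm. Signal converted to fluorescein equivalency.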
# [4] = qHTS assay to test for compound auto fluorescence at 590 nm (red) in HEK293 cell free culture (AID 720683)
# Outline: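 Cell-free wells of DMEM with 10% FBS received compound, and intrinsic fluorescence was read at excitation/emission 540/590 nm. Values expressed as equivalence to Rose Bengal sodium.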
# [5] = qHTS assay to test for compound auto fluorescence at 590 nm (red) in HepG2 cell free culture (AID 720684)
# Outline: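 Rose Bengal sodium served as the reference for red signal. Test compounds were dispensed into serum-containing MEM (10% FBS) without cells, and plates were read at 540/590 nm.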
# [6] = qHTS assay to test for compound auto fluorescence at 460 nm (blue) in HepG2 cell free culture (AID 720685)
# Outline: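 Cell-free plates of MEM plus 10% FBS received 23 nL compound or DMSO vehicle; blue-channel (405/460 nm) intensity scored against triamterene as reference fluorophore.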
# [7] = qHTS assay to test for compound auto fluorescence at 460 nm (blue) in HepG2 cells (AID 720687)
# Outline: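 HepG2 cells in MEM with 10% FBS, attached overnight at 37 C, were exposed to compound or DMSO for 1 hr at 37 C, 5% CO2. Blue fluorescence was read at 405/460 nm, with triamterene as reference fluorophore.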
# [8] = biological target: Glucocorticoid receptor (Homo sapiens) (UniProt P04150); experiment: qHTS assay to identify small molecule agonists of the glucocorticoid receptor (GR) signaling pathway (AID 720691; active = well fitted activation curve with a large enough effect in the signal ratio in the repeat runs, not every such curve was filed as active; the % refers to the signal ratio)
# Outline: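 Agonist-mode qHTS in HeLa cells stably expressing a glucocorticoid-response-element beta-lactamase reporter. Fluorescence intensity read with FRET substrate (2 h, room temperature) after 18 h compound treatment at 37 C.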
# [9] = biological target: Glucocorticoid receptor (Homo sapiens) (UniProt P04150); experiment: qHTS assay to identify small molecule antagonists of the glucocorticoid receptor (GR) signaling pathway (AID 720692; active = well fitted inhibition curve with a large enough effect in the signal ratio in the repeat runs, not every such curve was filed as active; the % refers to the signal ratio)
# Outline: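 Inhibition of dexamethasone-driven (5 nM final) beta-lactamase expression was measured in GRE-reporter HeLa cells over 18 h at 37C. Fluorescence was read after 2 h with the B/G FRET substrate at room temperature.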
# [10] = qHTS assay to identify small molecule antagonists of the glucocorticoid receptor (GR) signaling pathway - cell viability counter screen (AID 720693); also: nearly all actives have a fitted effect of over 55% in size
# [11] = qHTS assay for identifying genotoxic compounds that show differential cytotoxicity against isogenic chicken DT40 cell lines with known DNA damage response pathways - wild type cell line (AID 743012); also: nearly all actives have a fitted effect of over 60% in size
# Outline: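 Viability by ATP luminescence (CellTiter-Glo, 30 min RT) after 40 h compound treatment at 37 C/5% CO2, using 300 parental DNA repair-proficient DT40 cells per well.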
# [12] = qHTS assay for identifying genotoxic compounds that show differential cytotoxicity against isogenic chicken DT40 cell lines with known DNA damage response pathways - Rad54/Ku70 mutant cell line (AID 743015); also: nearly all actives have a fitted effect of over 60% in size; also: potency is read from the fitted curve at half-maximal effect
# [13] = qHTS assay to identify small molecule antagonists of the androgen receptor (AR) signaling pathway using the MDA cell line - cell viability counter screen (AID 743041; also: nearly all actives have a fitted effect of over 45% in size)
# Outline: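 Cytotoxicity counter screen: MDA-kb2 AR-luc cells, compound + R1881, 16 h, 37C, 0% CO2; CellTiter-Fluor added at 15.5 h, fluorescence read after 30 min.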
# [14] = qHTS assay to test for compound auto fluorescence at 535 nm (green) in HepG2 cell free culture (AID 720686)
# [15] = qHTS assay to identify small molecule antagonists of the androgen receptor (AR) signaling pathway - cell viability counter screen (AID 743033; also: nearly all actives have a fitted effect of over 45% in size)
# [16] = qHTS assay for identifying genotoxic compounds that show differential cytotoxicity against isogenic chicken DT40 cell lines with known DNA damage response pathways - Rev3 mutant cell line (AID 743014); also: nearly all actives have a fitted effect of over 55% in size
# [17] = biological target: Androgen receptor (Homo sapiens) (UniProt P10275); experiment: qHTS assay to identify small molecule antagonists of the androgen receptor (AR) signaling pathway (AID 743035; active = well fitted inhibition curve with a large enough effect in the signal ratio in the repeat runs, not every such curve was filed as active; the % refers to the signal ratio)
# Outline: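 Antagonist mode: AR-bla HEK293 cells co-treated with test compounds and agonist R1881 for 16 h at 37C, 5% CO2. Beta-lactamase activity read as FRET fluorescence after 2 h room-temperature substrate loading.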
# [18] = biological target: Androgen receptor (Homo sapiens) (UniProt P10275); experiment: qHTS assay to identify small molecule agonists of the androgen receptor (AR) signaling pathway (AID 743036; active = well fitted activation curve with a large enough effect in the signal ratio in the repeat runs, with a control signal flat, not every such curve was filed as active; the % refers to the signal ratio)
# Outline: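 AR-bla HEK293 cells, 2,000/well; 4 h preincubation 37C/5% CO2; compound (DMSO) 16 h at 37C; LiveBLAzer B/G FRET substrate 2 h RT; fluorescence intensity read-out.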
# [19] = biological target: Androgen receptor (Homo sapiens) (UniProt P10275); experiment: qHTS assay to identify small molecule agonists of the androgen receptor (AR) signaling pathway using the MDA cell line (AID 743040; also: nearly all actives have a fitted effect of over 20% in size)
# Outline: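 Luciferase read-out, ONE-Glo, 30 min RT. Cells: MDA-kb2 AR-luc, MMTV promoter with AR and GR response elements. Compound exposure 16 h, 37C, 0% CO2, after 5 h pre-incubation. qHTS agonist mode.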
# [20] = biological target: Androgen receptor (Homo sapiens) (UniProt P10275); experiment: qHTS assay to identify small molecule antagonists of the androgen receptor (AR) signaling pathway using the MDA cell line (AID 743042; also: nearly all actives have a fitted effect of over 55% in size)
# Outline: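 MDA-kb2 breast carcinoma cells carrying MMTV-luciferase (AR/GR responsive) were co-treated with compounds and the agonist R1881 for 16 h at 37C. Inhibition read as ONE-Glo luminescence; CellTiter-Fluor fluorescence measured in parallel for cytotoxicity.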
# Chain of Glucocorticoid receptor (Homo sapiens) (P04150 whole entry, looked up): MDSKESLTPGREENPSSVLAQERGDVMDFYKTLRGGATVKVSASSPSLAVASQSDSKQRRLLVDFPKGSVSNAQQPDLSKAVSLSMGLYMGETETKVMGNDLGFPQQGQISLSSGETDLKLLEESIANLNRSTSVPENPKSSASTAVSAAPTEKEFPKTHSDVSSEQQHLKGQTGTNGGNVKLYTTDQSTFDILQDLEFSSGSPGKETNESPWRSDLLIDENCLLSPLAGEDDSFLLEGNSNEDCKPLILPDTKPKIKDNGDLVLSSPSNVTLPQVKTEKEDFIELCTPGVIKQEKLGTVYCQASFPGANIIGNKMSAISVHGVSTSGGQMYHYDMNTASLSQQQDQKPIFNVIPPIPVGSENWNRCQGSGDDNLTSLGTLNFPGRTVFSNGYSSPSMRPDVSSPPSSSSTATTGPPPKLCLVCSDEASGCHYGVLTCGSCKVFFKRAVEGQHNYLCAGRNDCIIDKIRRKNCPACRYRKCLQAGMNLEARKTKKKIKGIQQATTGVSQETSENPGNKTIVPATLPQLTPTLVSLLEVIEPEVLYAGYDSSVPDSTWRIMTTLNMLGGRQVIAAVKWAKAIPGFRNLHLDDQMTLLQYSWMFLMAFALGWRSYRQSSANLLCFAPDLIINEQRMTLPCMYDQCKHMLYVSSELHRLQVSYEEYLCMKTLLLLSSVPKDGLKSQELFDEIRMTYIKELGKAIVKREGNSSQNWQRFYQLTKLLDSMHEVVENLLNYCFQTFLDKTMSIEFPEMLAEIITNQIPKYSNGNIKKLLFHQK
# Chain of Androgen receptor (Homo sapiens) (P10275 whole entry, looked up): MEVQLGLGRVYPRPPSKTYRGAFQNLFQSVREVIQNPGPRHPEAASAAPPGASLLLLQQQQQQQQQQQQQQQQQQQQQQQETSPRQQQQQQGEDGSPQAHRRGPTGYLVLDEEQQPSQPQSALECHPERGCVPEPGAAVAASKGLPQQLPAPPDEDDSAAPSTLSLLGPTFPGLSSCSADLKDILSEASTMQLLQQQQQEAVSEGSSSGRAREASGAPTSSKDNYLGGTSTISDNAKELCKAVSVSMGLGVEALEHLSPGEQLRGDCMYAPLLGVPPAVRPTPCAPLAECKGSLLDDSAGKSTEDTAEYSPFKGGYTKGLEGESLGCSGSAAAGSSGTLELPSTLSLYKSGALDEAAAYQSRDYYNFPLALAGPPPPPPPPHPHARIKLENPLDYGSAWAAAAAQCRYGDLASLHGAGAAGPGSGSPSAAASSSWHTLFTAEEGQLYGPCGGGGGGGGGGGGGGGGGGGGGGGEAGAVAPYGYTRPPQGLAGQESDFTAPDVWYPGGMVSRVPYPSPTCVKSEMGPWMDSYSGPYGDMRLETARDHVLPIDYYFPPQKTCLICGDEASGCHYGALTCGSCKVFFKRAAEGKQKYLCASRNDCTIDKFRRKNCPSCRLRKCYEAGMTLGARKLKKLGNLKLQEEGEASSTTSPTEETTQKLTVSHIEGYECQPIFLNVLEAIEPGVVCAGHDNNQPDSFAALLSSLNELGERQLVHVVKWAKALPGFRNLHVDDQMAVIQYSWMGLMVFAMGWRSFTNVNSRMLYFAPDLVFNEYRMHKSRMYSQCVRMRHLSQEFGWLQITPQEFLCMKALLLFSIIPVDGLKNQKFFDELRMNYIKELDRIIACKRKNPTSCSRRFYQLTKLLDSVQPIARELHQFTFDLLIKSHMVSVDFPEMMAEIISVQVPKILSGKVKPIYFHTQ
smiles,measurement,setting,value
CCCCN,outcome,[1],inactive
same,outcome,[2],inactive
same,outcome,[3],inactive
same,outcome,[4],inactive
same,outcome,[5],inactive
same,outcome,[6],inactive
same,outcome,[7],inactive
same,Potency,[8],inactive
same,outcome,[9],inactive
same,outcome,[10],inactive
same,Potency,[11],inactive
same,Potency,[12],inactive
same,Potency,[13],inactive
CCC(C)(CCC(C)C)C(=O)O (centres undefined),outcome,[1],inactive
same,outcome,[2],inactive
same,outcome,[3],inactive
same,outcome,[4],inactive
same,outcome,[5],inactive
same,outcome,[6],inactive
same,outcome,[14],inactive
same,outcome,[7],inactive
same,Potency,[11],inactive
same,Potency,[12],inactive
same,Potency,[15],inactive
same,Potency,[13],inactive
Nc1ccc(S(=O)(=O)Nc2ccc(Cl)nn2)cc1,outcome,[1],inactive
same,outcome,[2],inactive
same,outcome,[3],inactive
same,outcome,[4],inactive
same,outcome,[5],inactive
same,outcome,[6],inactive
same,outcome,[7],inactive
same,outcome,[10],inactive
same,Potency,[11],inactive
same,Potency,[16],inactive
same,Potency,[12],inactive
same,Potency,[15],inactive
same,Potency,[17],inactive
same,outcome,[18],inactive
same,outcome,[19],inactive
same,Potency,[13],inactive
same,Potency,[20],inactive
CCCOC(=O)C(C)O (centres undefined),outcome,[1],inactive
same,outcome,[2],inactive
same,outcome,[3],inactive
same,outcome,[4],inactive
same,outcome,[5],inactive
same,outcome,[6],inactive
same,outcome,[14],inactive
same,outcome,[7],inactive
same,Potency,[17],inactive
same,outcome,[18],inactive
same,outcome,[19],inactive
same,Potency,[13],inactive
same,Potency,[20],inactive
O=C(O)c1ccc(Cl)cc1Cl,outcome,[1],inactive
same,outcome,[2],inactive
same,outcome,[3],inactive
same,outcome,[4],inactive
same,outcome,[5],inactive
same,outcome,[6],inactive
same,outcome,[7],inactive
same,Potency,[8],inactive
same,outcome,[9],inactive
same,Potency,[11],inactive
same,Potency,[16],inactive
same,Potency,[12],inactive
same,Potency,[15],inactive
same,Potency,[13],inactive
CC(C)NCC(O)COc1ccc(COCCOC(C)C)cc1 (centres undefined),outcome,[1],inactive
same,outcome,[2],inactive
same,outcome,[3],inactive
same,outcome,[4],inactive
same,outcome,[5],inactive
same,outcome,[6],inactive
same,outcome,[7],inactive
same,Potency,[8],inactive
same,outcome,[9],inactive
same,outcome,[10],inactive
same,Potency,[11],inactive
same,Potency,[16],inactive
same,Potency,[12],inactive and 26.6 µM (active)
same,Potency,[15],inactive
same,Potency,[17],inactive
same,outcome,[18],inactive
same,outcome,[19],inactive
same,Potency,[13],inactive
same,Potency,[20],inactive
CC(C)(C)c1cc(CCC(=O)NN)cc(C(C)(C)C)c1O,outcome,[1],inactive
same,outcome,[2],inactive
same,outcome,[3],inactive
same,outcome,[4],inactive
same,outcome,[5],inactive
same,outcome,[6],inactive
same,outcome,[7],inactive
same,outcome,[10],inactive
same,Potency,[15],inactive
same,Potency,[13],inactive
CC(C)NCC(O)COc1cccc2[nH]ccc12 (centres undefined),outcome,[1],inactive
same,outcome,[2],inactive
same,outcome,[3],inactive
same,outcome,[4],inactive
same,outcome,[5],inactive
same,outcome,[14],inactive
same,outcome,[7],inactive
same,Potency,[8],inactive
same,outcome,[9],inactive
same,outcome,[10],inactive
same,Potency,[11],inactive
same,Potency,[16],inactive
same,Potency,[12],inactive
same,Potency,[15],inactive
same,Potency,[17],inactive
same,outcome,[18],inactive
same,outcome,[19],inactive
same,Potency,[13],inactive
same,Potency,[20],inactive
CC1=C(C(=O)O)N2C(=O)[C@@H](NC(=O)[C@H](N)c3ccc(O)cc3)[C@H]2SC1,"fluorescence, % of fluorescein",[1],0.159% [at 18.6 µM] (inactive)
same,"fluorescence, % of fluorescent control",[2],0.558% [at 18.6 µM] (inactive)
same,activity change,[3],0.0539% [at 18.6 µM] (inactive)
same,"fluorescence, % of fluorescent control",[4],-0.034% [at 18.6 µM] (inactive)
same,"fluorescence, % of Rose Bengal",[5],-0.146% [at 18.6 µM] (inactive)
same,"fluorescence, % of fluorescent control",[6],0.197% [at 18.6 µM] (inactive)
same,"fluorescence, % of fluorescent control",[7],0.189% [at 18.6 µM] (inactive)
same,Potency,[8],inactive
same,outcome,[9],inactive
same,outcome,[10],inactive
same,Potency,[11],inactive
same,Potency,[16],inactive
same,Potency,[12],inactive
same,Potency,[15],inactive
same,Potency,[13],inactive
CCOC(=O)CC(=O)c1ccccc1,outcome,[1],inactive
same,outcome,[2],inactive
same,outcome,[3],inactive
same,outcome,[4],inactive
same,outcome,[5],inactive
same,outcome,[6],inactive
same,outcome,[7],inactive
same,Potency,[8],inactive
same,outcome,[10],inactive
same,Potency,[11],inactive
same,Potency,[12],inactive
same,Potency,[15],inactive
same,Potency,[13],inactive
CC1COc2ccccc2N1 (centres undefined),outcome,[1],inactive
same,outcome,[2],inactive
same,outcome,[3],inactive
same,outcome,[4],inactive
same,outcome,[5],inactive
same,outcome,[6],inactive
same,outcome,[7],inactive
same,Potency,[8],inactive
same,outcome,[9],inactive
same,outcome,[10],inactive
same,Potency,[16],inactive
same,Potency,[12],inactive
same,Potency,[15],inactive
same,Potency,[13],inactive
C#CC(C)N(C)C(=O)Nc1ccc(Cl)cc1 (centres undefined),outcome,[1],inactive
same,outcome,[2],inactive
same,outcome,[3],inactive
same,outcome,[4],inactive
same,outcome,[5],inactive
same,outcome,[6],inactive
same,outcome,[7],inactive
same,outcome,[10],inactive
same,Potency,[15],inactive
same,outcome,[18],inactive
same,outcome,[19],inactive
same,Potency,[13],inactive
same,Potency,[20],inactive
O=S(=O)(O)c1cc(O)c2ccc(Nc3ccccc3)cc2c1,outcome,[1],inactive
same,outcome,[2],inactive
same,outcome,[3],inactive
same,outcome,[4],inactive
same,outcome,[5],inactive
same,outcome,[6],inactive
same,outcome,[14],inactive
same,outcome,[7],inactive
same,Potency,[16],inactive
same,Potency,[12],inactive
same,Potency,[15],inactive
same,Potency,[13],inactive
C=C(C)C(=O)OCC(C)(C)COC(=O)C(=C)C,outcome,[1],inactive
same,outcome,[2],inactive
same,outcome,[3],inactive
same,outcome,[4],inactive
same,outcome,[5],inactive
same,outcome,[6],inactive
same,outcome,[7],inactive
same,outcome,[10],inactive
same,Potency,[11],inactive
same,Potency,[16],inactive
same,Potency,[12],inactive
same,Potency,[15],inactive
same,Potency,[13],inactive
CCc1ccc(C=O)cc1,outcome,[1],inactive
same,outcome,[2],inactive
same,outcome,[3],inactive
same,outcome,[4],inactive
same,outcome,[5],inactive
same,outcome,[6],inactive
same,outcome,[7],inactive
same,Potency,[8],inactive
same,outcome,[10],inactive
same,Potency,[11],inactive
same,Potency,[16],inactive
same,Potency,[12],inactive
same,Potency,[15],inactive
same,Potency,[13],inactive
Cc1ccc2c(c1)OCC(=O)CO2,outcome,[1],inactive
same,outcome,[2],inactive
same,outcome,[3],inactive
same,outcome,[4],inactive
same,outcome,[5],inactive
same,outcome,[14],inactive
same,outcome,[7],inactive
same,Potency,[8],inactive
same,outcome,[9],inactive
same,outcome,[10],inactive
same,Potency,[11],inactive
same,Potency,[16],inactive
same,Potency,[12],inactive
same,Potency,[15],inactive
same,Potency,[13],inactive
NNc1nnc(NN)c2ccccc12,outcome,[1],inactive
same,outcome,[2],inactive
same,outcome,[3],inactive
same,outcome,[4],inactive
same,outcome,[5],inactive
same,outcome,[6],inactive
same,outcome,[7],inactive
same,outcome,[10],inactive
same,Potency,[11],inactive
same,Potency,[16],inactive
same,Potency,[12],inactive
same,Potency,[15],inactive
same,Potency,[13],inactive
CCOc1cc(NC(C)=O)ccc1C(=O)OC,outcome,[1],inactive
same,outcome,[2],inactive
same,outcome,[3],inactive
same,outcome,[4],inactive
same,outcome,[5],inactive
same,outcome,[6],inactive
same,outcome,[7],inactive
same,Potency,[8],inactive
same,outcome,[9],inactive
same,outcome,[10],inactive
same,Potency,[11],inactive
same,Potency,[16],inactive
same,Potency,[12],inactive
same,Potency,[15],inactive
same,Potency,[13],inactive
